# Screens from PubChem BioAssay.
# The list is not random: actives were taken first. Their share in the collection is about 2.4%.
# ATXN viability = cell viability loss in ATXN counter-screen; S2 cells (HEK-293 line with an ATXN2-luciferase reporter) viability, CellTiter-Fluor protease fluorescence, 24 h; Potency, µM (top dose mostly 56.7 µM), usual class: cytotoxic; 400,000 tested, 0.49% active; AID 651635; further: nearly all actives have a fitted effect of over 40% in size
# TGFb SMAD3 inh = inhibitors of TGF-b signaling; HepG2 CAGA-GFP TGF-b/SMAD3 reporter, GFP fluorescence, 18 h; TGF-beta stimulated, 500 pg/mL final; Potency, µM (top dose mostly 46.1 µM), inactives show top-dose activity, negative = inhibition, usual class: inhibitors; 410,000 tested, 1.2% active; AID 588855; further: on the % scale 0 is the no-effect control and ±100 the full control effect; nearly all actives have a fitted effect of over 65% in size
#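 Inhibition of TGF-beta-driven CAGA-GFP reporter expression in HEPG2 cells is measured by cellular GFP fluorescence after 18 h stimulation with 500 pg/mL recombinant TGF-beta in 1% FBS medium at 37 degrees C.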
# Apoferritin bind = candidate novel general anesthetic via apoferritin binding. P02791. apoferritin/1-aminoanthracene competitive binding, fluorescence. Potency, µM (highest dose often 77.5 µM), for inactives: at the highest dose activity change, negative = displacement, actives largely listed as inhibitors. 350,000 tested, 0.074% active; further: on the % scale 0 is the no-effect control and ±100 the full control effect; nearly all actives have a fitted effect of over 20% in size
# Target sequence (P02791 2-175 limits assumed): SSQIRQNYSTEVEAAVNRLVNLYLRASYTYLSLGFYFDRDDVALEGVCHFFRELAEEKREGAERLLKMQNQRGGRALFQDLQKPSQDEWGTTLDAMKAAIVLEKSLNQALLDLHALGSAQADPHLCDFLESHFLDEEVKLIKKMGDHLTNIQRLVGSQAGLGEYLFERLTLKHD
#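 Horse-spleen apoferritin (10 uM) in 50% saturated 1-aminoanthracene in PBS was incubated 10 min at room temperature with compound. Fluorescence (ex 380, em 535 nm) was normalized to free and bound 1-AMA, with concentration-response fitted by a four-parameter Hill equation.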
# ATXN2 expr inh = reduces ATXN2 reporter expression in HEK-293 cells; 360,000 tested, 0.72% active; Potency, µM (top dose mostly 57 µM), inactives show top-dose activity change, negative = inhibition, usual class: inhibitors; HEK-293 ATXN2-luciferase reporter, luminescence, 24 h; further: on the % scale 0 is the no-effect control and ±100 the full control effect; nearly all actives have a fitted effect of over 55% in size
#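 ATXN2-luciferase reporter cells (luciferase flanked by upstream and downstream ATXN2 gene portions) were treated 24 h at 37 °C with compounds at up to 57 uM. SteadyGlo luminescence gave expression; GF-AFC fluorescence gave viability.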
# HepG2 tox = counter-screen for TGF-b inhibitors: cytotoxicity in HepG2 cells. HepG2 CAGA-GFP viability, ATP luminescence, 18 h. Potency, µM (top dose mostly 46.1 µM), for inactives: at the top dose activity change, negative = cytotoxicity, most hits filed as cytotoxic. 410,000 tested, 0.76% active. AID 588856
#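 HepG2 CAGA-GFP cells (1000/well, DMEM with 1% FBS) received compound, then TGF-beta at 500 pg/mL final, and were incubated 18 hours at 37 degrees C. Viability was read by CellTiter-Glo luminescence. Media-only wells were set as complete cell-killing and DMSO as no toxicity.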
# Active calls of the source: *; i = inactive; ? = inconclusive; · = no result given; [ ] = another dose, or the depositor's remark. The call rests on the fitted dose curve; in most records, active means well fitted curve in the direction sought with a large enough effect; inconclusive means small, poorly fitted or top-dose-only effect, or another doubt; inactive means no such curve, though single readings can be large; an effect the other way counts as inactive or inconclusive. Potency means the concentration at half of the fitted maximal effect.
SMILES,ATXN viability,TGFb SMAD3 inh,Apoferritin bind,ATXN2 expr inh,HepG2 tox
COc1ccc(Cl)cc1NC(=O)C1CCN(S(C)(=O)=O)CC1,i,5%,-14%,-3%,8%
CCc1ccc(Nc2cc(C)nc3nc(Cc4ccc(Cl)cc4)nn23)cc1,?,13µM*,113%,?,-77%
CC(=O)c1cccc(-c2ccnc3c2CC(C(=O)Nc2ccc(Cl)cc2)O3)c1 (stereo not drawn),?,-23%,·,?,-13%
CNC[C@@H](Cc1ccccc1)NC[C@@H](CC1CCCCC1)NCCCc1ccccc1,20µM*,?,?,?,13µM*
Cc1ccc(O)c(C(CC(=O)NC(C)C)c2ccccc2)c1 (stereo not drawn),i,?,-8%,-31%,-41%
CCNC(=S)N1CCN(c2ccccn2)CC1,i,-2%,-5%,5%,3%
CC1(C)N=C(N)N=C(N)N1c1cccc(C#N)c1,i,-9%,·,-10%,2µM*
CC(=NNC(=S)Nc1ccccc1)c1ccccn1,?,?,·,·,-38%
CC[N+](C)(C)c1ccc(/C=C/c2ccc3ccccc3n2)cc1,·,6.3µM*,·,·,-56%
COc1ccc(CCN(C(=O)c2cccc(F)c2)C2CC(=O)N(c3ccc(OC)cc3)C2=O)cc1 (stereo not drawn),i,?,-14%,-7%,-10%
CCCCCCOc1ccc(C(=O)NCCCn2ccnc2)cc1,i,16%,14µM*,-26%,8%
CC(=O)Nc1cc(-c2cccc(C(=O)NCCO)c2)cn2c(-c3cccc(C(F)(F)F)c3)cnc12,32µM*,?,·,?,-111%
COc1cc(C2(c3ccc(O)c(OC)c3)C(=O)Nc3c(Br)cc(Br)cc32)ccc1O,?,25µM*,·,·,-95%
CCN(CC)/[N+]([O-])=N/Oc1ccc([N+](=O)[O-])cc1[N+](=O)[O-],·,0%,·,·,-13%
COc1cc2nc(N(C)C)c(CNCc3cccc4ccccc34)cc2c(OC)c1OC,i,·,·,·,·
FC(F)(F)c1ccccc1Cc1c(-c2ccco2)nc2ccc(Cl)cn12,?,?,·,-38%,6.3µM*
COC(=O)CCn1nnc(-c2ccc(C(C)C)cc2)n1,i,-3%,-5%,0.5µM*,2%
O=C(Nc1nc2ccccc2[nH]1)c1ccccc1OC(F)F,i,?,7%,?,-26%
CCOc1ccc(Br)cc1C1=NN(C(C)=O)C(c2ccc([N+](=O)[O-])s2)O1 (stereo not drawn),i,13µM*,3%,-6%,-99%
CS(=O)(=O)c1ccc(S(=O)CC(=O)Oc2ccc(Cl)cc2)c([N+](=O)[O-])c1 (stereo not drawn),?,?,-19%,?,18µM*
CN(Cc1ccccc1)C(=O)c1ccc(Nc2nc(C(N)Cc3ccc(C(F)(F)F)cc3)cs2)nc1 (stereo not drawn),32µM*,?,·,?,10µM*
Cc1nn(Cc2cccc(F)c2)c(C)c1NC(=O)c1ccc(COc2ccccc2Cl)cc1,?,?,33%,3.2µM*,2%
O=C(NCc1ccco1)c1cc([N+](=O)[O-])ccc1N1CCCCC1,?,5%,?,-8%,0%
